Results taken from paper PMC4336329 (PLoS ONE, 2015).
In all, about 310,000 compounds went through this assay and about 2,200 (0.71%) showed an effect of 50% or more. The effect is printed as a negative number. What follows is part of a selection rich in strong results, with near analogues and random picks from the rest.

These compounds were tested against human ether-à-go-go-related gene (hERG) potassium channel (human, UniProt Q12809) (assay: primary screen, population patch clamp on CHO cells stably expressing hERG; higher = less effect of the substance).
Chain of human ether-à-go-go-related gene (hERG) potassium channel (Q12809 whole entry, looked up): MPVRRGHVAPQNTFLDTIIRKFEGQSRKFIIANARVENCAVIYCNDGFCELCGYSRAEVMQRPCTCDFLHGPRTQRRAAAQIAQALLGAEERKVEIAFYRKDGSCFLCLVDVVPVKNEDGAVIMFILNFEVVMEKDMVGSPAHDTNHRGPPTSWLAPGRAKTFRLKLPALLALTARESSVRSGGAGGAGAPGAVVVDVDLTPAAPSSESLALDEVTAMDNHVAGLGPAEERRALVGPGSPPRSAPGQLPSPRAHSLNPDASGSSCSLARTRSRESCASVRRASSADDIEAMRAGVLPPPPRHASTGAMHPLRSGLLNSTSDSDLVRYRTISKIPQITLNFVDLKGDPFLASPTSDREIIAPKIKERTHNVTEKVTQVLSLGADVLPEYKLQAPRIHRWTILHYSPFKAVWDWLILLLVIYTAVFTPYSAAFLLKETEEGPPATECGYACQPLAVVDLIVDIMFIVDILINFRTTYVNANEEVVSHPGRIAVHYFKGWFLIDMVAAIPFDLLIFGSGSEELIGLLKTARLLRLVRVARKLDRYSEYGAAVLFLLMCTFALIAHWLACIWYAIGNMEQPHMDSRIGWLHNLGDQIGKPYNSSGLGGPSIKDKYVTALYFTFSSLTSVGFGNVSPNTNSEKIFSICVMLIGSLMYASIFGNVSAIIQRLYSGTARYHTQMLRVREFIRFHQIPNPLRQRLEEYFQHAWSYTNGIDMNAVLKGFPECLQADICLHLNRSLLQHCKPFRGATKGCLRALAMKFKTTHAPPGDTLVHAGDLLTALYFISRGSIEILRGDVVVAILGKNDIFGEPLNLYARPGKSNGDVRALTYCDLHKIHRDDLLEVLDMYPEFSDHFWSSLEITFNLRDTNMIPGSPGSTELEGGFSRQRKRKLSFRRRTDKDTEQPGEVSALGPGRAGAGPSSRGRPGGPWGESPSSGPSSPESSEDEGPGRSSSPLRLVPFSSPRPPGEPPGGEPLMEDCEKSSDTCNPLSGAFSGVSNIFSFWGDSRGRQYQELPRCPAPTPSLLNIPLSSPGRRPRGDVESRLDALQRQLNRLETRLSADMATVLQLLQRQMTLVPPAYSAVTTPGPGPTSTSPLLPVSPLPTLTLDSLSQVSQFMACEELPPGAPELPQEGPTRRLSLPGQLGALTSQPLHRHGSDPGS

SMILES	hERG current change (%, negative = inhibition) at 1uM [%]
CC(C)(C)OC(=O)NCCCCCc1nnc(SCc2ccc(F)cc2)o1	3.71
COc1ccc(Nc2nc3ccccc3n2C)cc1	13.1
O=c1c2[nH]c3ccc(F)cc3c2ncn1CC1CCCO1 (centres unmarked)	4.81
COc1ccccc1CN1C2CCCC1CC(NC(=O)/C=C/c1ccccc1)C2 (centres unmarked)	-43.8
N#Cc1ccc(Cn2ccnc2C(=O)Nc2ccccc2)cc1	-86.8
COc1cc(/C=C2/C(=O)NN(c3ccc(F)cc3)C2=O)cc([N+](=O)[O-])c1O	8.07
CCOC(=O)Cn1cnc2c(nnn2-c2cccc(OC)c2)c1=O	17
CCCCCCn1c(SCCN2CCOCC2)nc2c1c(=O)[nH]c(=O)n2C	-64.1
CCOC(=O)C1(CCc2ccccc2)CCN(Cc2cc(OC)c(OC)cc2OC)CC1	-68.1
N/C(Cc1ccc([N+](=O)[O-])cc1)=N\OC(=O)c1ccc([N+](=O)[O-])cc1	-56.7
CCOc1ccc(C(=O)N2CCCN(C(=O)c3ccc(OCC)cc3)CC2)cc1	-69.3
COC(=O)C(Cc1ccc(OC(=O)c2ccc(C(F)(F)F)cc2)cc1)N1Cc2ccccc2C1=O (centres unmarked)	13.8
O=C(Nc1c(C(=O)N2CCOCC2)oc2ccccc12)c1cccc([N+](=O)[O-])c1	11.4
S=C(NCCc1ccccn1)Nc1ccccc1Cl	17
COc1ccc(S(=O)(=O)NCCC(C)C)cc1C	4.62
CCCCn1c(=NC(=O)c2ccco2)c(C(=O)OCC)cc2c(=O)n3ccccc3nc21	-44.1
CCn1c2ccc(C)cc2c2nnc(SCCN3CCOCC3)nc21	4.8
Cc1ccc(C#N)c(SCc2cccc(Br)c2)n1	17.2
CC(C)CN1CCC(=O)N([C@H](COc2ccccc2)Cc2ccccc2)CC1	-29.8

SMILES	hERG current change (%, negative = inhibition) at 1uM [%]
CCOc1ccc2nc(SCC(=O)N(CC(C)C)c3c(N)n(Cc4ccccc4)c(=O)[nH]c3=O)[nH]c2c1	9.81
CCC(=O)N1CCN(c2ccc(Cl)cc2NC(=O)c2ccc([N+](=O)[O-])o2)CC1	0.198
COc1cc(C2C(C#N)=C(N)Oc3cc(C)oc(=O)c32)cc(OC)c1OC (centres unmarked)	20.5
O=C(c1ccco1)N1CCN(c2nc3ccsc3c(=O)s2)CC1	-74.5
O=c1cc(CN2CCN(Cc3ccccc3)CC2)c2ccc(O)cc2o1	-79.7
COc1ccc(/C=C/CN2CCC(n3nccc3NC(=O)C3CC3)CC2)cc1	-59.6
Cc1c(NC(=O)c2ccc(S(=O)(=O)N3CCOCC3)cc2)cccc1[N+](=O)[O-]	7.56
Cc1noc(C)c1CSCC(=O)N1CCN(c2ccc([N+](=O)[O-])cc2)CC1	-83.4
CCOc1ccc2[nH]c3nc(SCC(=O)OC(C)C)nnc3c2c1	14.6
CCOC(=O)C1CCCN(Cc2nc(N)nc(Nc3ccccc3OC)n2)C1 (centres unmarked)	-53.2
O=C(NC1CCCCCC1)c1cc2c(=O)n3ccccc3nc2s1	8.59
Cn1ncc2nnn(-c3ccccc3)c(=O)c21	-0.008
O=C1C=C(c2ccc3ncccc3c2)C[C@@H](c2ccc3c(c2)OCO3)C1	9.3
CCOC(=O)C1CCCN(Cc2nc(N)nc(Nc3ccccc3)n2)C1 (centres unmarked)	-18.6
O=C(CN1CCC(C(=O)c2ccc(F)cc2)CC1)Nc1ccccc1	-10.5
Cc1cccc(CN2CCN(Cc3cccc(-n4cccn4)c3)CC2CCO)n1 (centres unmarked)	-13.6
CC(=O)N1CCN(c2ccc(NC(=O)c3ccc(Cl)c([N+](=O)[O-])c3)cc2)CC1	5.32
COc1cccc(C(=O)Nc2cccc(-c3nnc(-c4ccco4)o3)c2)c1	-1.01
CSc1ccccc1NS(=O)(=O)c1cccc2nonc12	7.17

SMILES	hERG current change (%, negative = inhibition) at 1uM [%]
COc1ccc(-c2n[nH]c(=S)n2-c2ccc(Br)cc2)cc1OC	16.7
CCn1c(=O)c(C(=O)CN(C)Cc2ccc(F)cc2)c(N)n(Cc2ccccc2)c1=O	-33.6
Fc1ccc(-c2n[nH]c(=S)c3ccccc23)cc1	9.98
CC(C)c1nc2sc3c(c2c(=O)o1)CCCC3	9.49
Cc1ccc2cc(CN(Cc3ccco3)C(=O)C3CCCCC3)c(=O)[nH]c2c1C	6.2
Cc1ccccc1OCC(=O)Nc1ccccc1C(=O)N1CCCCC1	-4.24
CCOc1ccc(N=C2Sc3nc4ccc(C)cc4cc3CN2CCOC)cc1	16.5
CCCC(O)(CCN1CCOCC1)c1ccc(Br)cc1.Cl (centres unmarked)	7.3
CCn1c(SCC(N)=O)nnc1-c1ccc(OC)c(OC)c1	19.4
O=[N+]([O-])c1ccc(-n2nncc2-c2ccccc2)cc1	0.0452
O=C1C=C(Nc2ccc(Cl)cc2)CC(c2ccco2)C1 (centres unmarked)	4.78
COC(=O)c1ccccc1NC(=S)NC(=O)c1ccc2c(c1)OCO2	20.6
O=C(NCCN1CCN(C(=O)c2cccc(Br)c2)CC1)C(=O)NCc1ccccc1	-11.2
Oc1[nH]c2ccccc2c1N=Nc1nc2ccccc2s1	-3.26
Cc1cc(Cl)c(OCCCNC2CCCC2)c(Br)c1.O=C(O)C(=O)O	-6.84
COc1ccc(N=C(C)C2=C(O)COC2=O)cc1	4.93
O=C(CN1CCCCCC1)Nc1ccc(Cl)cn1	6.51
CN1CCc2c1nc1ccccc1c2N.O=C(O)c1cc([N+](=O)[O-])ccc1Cl	7.96
